Bioassay records (PubChem)
Rows were chosen to be rich in hits. Some 3.9% of all compounds tested hit in one or more screens of this group.
BoNT-F LC inh: inhibitors of Botulinum neurotoxin F light chain protease; inhibition, % at 10 µM; 0.22% of 360,000 active; AID 588497; Multiplex microsphere protease cleavage assay, flow cytometry; in the data active means inhibition above about 35%, passing the limit was not always enough; inconclusive means no clear call, values can overlap the other calls
Bead autofluor: counter-screen for toxin protease inhibitors: compound fluorescence. compound autofluorescence counterscreen, microsphere flow cytometry; active compounds read high. fluorescence intensity (no concentration beside the values). 3.1% of 360,000 active; in the data active means fluorescence intensity above about 16000; inconclusive means no clear call, values can overlap the other calls
Anthrax LF inh2: anthrax lethal factor protease inhibition. inhibition, % at 10 µM. P15917. 0.12% of 360,000 active. AID 588501. multiplex microsphere protease cleavage assay, LF
Target sequence (P15917 whole entry, looked up): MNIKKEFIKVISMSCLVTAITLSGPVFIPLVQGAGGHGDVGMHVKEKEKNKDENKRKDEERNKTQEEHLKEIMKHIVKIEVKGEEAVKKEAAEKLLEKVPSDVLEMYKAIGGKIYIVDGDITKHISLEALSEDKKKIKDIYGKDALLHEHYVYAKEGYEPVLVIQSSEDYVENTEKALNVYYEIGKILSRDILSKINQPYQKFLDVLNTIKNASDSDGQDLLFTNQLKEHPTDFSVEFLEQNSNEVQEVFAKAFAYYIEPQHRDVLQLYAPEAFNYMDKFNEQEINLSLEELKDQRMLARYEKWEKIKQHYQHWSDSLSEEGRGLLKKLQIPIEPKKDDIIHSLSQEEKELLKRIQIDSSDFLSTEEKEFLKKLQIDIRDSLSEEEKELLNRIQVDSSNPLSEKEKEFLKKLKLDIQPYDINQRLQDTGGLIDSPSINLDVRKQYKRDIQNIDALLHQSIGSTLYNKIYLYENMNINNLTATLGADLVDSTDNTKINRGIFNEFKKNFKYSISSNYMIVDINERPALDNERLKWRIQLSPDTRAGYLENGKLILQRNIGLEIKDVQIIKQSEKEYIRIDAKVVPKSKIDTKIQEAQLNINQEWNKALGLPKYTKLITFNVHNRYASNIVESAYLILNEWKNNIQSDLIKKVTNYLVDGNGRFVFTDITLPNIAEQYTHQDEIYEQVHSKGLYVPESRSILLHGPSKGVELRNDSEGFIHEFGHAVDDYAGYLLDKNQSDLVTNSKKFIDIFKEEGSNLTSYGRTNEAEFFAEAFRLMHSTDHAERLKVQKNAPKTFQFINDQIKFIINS
BoNT-A LC inh2: inhibitors of Botulinum neurotoxin A light chain protease | AID 588499 | multiplex microsphere protease substrate cleavage, flow cytometry | inhibition, % at 10 µM | 0.17% of 360,000 active
SARS 3CLpro inh: SARS-CoV 3CLpro protease inhibition; P0C6X7; recombinant SARS-CoV 3CLpro, quenched FRET peptide cleavage; inhibition, % at 6 µM; 0.14% of 290,000 active; AID 1706; in the data active means inhibition above about 12%
CCHFV vOTU inh: CCHFV vOTU protease inhibition; Pep-AMC fluorescence; inhibition, % at 11.5 µM; 0.55% of 370,000 active; in the data active means inhibition above about 30%
Each line names hits and unclear results; the compound was inactive in the other large screens; ! = not active in a repeat. Unless noted, no stated cut-off is given here; in the data, active means inhibition above about 30%; inconclusive means no clear call, values can overlap the other calls; inactive means below that.

Cc1cc(=O)[nH]c(SCn2nnc3ccccc3c2=O)n1	none
O=[N+]([O-])c1ccc(N2CCN(c3ccc(Cl)nn3)CC2)c(Cl)c1	Bead autofluor 20451
O=C(Nc1ccc2c(c1)OCO2)c1ccc(Cl)s1	Bead autofluor 16810
C[C@H]1CCCN1c1ccc2c(c1)OCCCN(C1CC1)S2(=O)=O	none (no result: BoNT-F LC inh, Bead autofluor, Anthrax LF inh2, BoNT-A LC inh2, SARS 3CLpro inh)
C=CCn1c(O)c(C(C)=NCc2cccnc2)c(=O)[nH]c1=O	Bead autofluor 17471
COc1ccc(Cc2nnc(SCC(=O)NC(C)c3ccccc3)o2)cc1 (stereo unspecified)	Bead autofluor 22651
Oc1ccccc1NCC(O)Cn1ccc2ccccc21 (stereo unspecified)	Bead autofluor 22217, BoNT-A LC inh2 inconclusive
CCCN1C(=O)CC(c2ccco2)Sc2ccccc21 (stereo unspecified)	none
COc1cccc(NC(=O)C2CCCN2C(=O)NC2CCC(C)CC2)c1 (stereo unspecified)	none (no result: BoNT-F LC inh, Bead autofluor, Anthrax LF inh2, BoNT-A LC inh2, SARS 3CLpro inh)
CC(C)[C@H](NC(=O)c1cccs1)C(=O)N1CCC[C@H]1C(=O)NCc1ccccc1	none (no result: BoNT-F LC inh, Bead autofluor, Anthrax LF inh2, BoNT-A LC inh2, SARS 3CLpro inh)
O=c1c2ccccc2[nH]c2ccc(F)cc12	none
Cc1onc(-c2ccccc2Cl)c1C(=O)N1CCN(c2ccccc2)CC1	Bead autofluor 22146, BoNT-A LC inh2 inconclusive
COC(=O)c1cc2c(c3c4cc(F)ccc4n(S(=O)(=O)c4cccc(C)c4)c13)C(=O)N(C)C2	none (no result: BoNT-F LC inh, Bead autofluor, Anthrax LF inh2, BoNT-A LC inh2, SARS 3CLpro inh)
COCCCNC(=O)c1ccc2c(=O)n(CC3CCCO3)c(=S)[nH]c2c1 (stereo unspecified)	Bead autofluor 16266
COCCN(C(=O)COC(=O)c1nc(Cl)ccc1Cl)c1c(N)n(Cc2ccccc2)c(=O)[nH]c1=O	BoNT-F LC inh 46 (no result: SARS 3CLpro inh)
COc1ccc(C(CNC(=O)c2cccc(S(=O)(=O)N3CCCC3)c2)N2CCCC2)cc1 (stereo unspecified)	Bead autofluor 26904 (no result: SARS 3CLpro inh)
CCCCNC(=O)C[C@H]1C[C@@]2(C(=O)OC)C(=C[C@H](C(C)C)O[C@@H]2C2CC2)N(Cc2ccccc2)C1=O	none (no result: BoNT-F LC inh, Bead autofluor, Anthrax LF inh2, BoNT-A LC inh2, SARS 3CLpro inh)
CC1=NN(C(=O)Cc2ccccc2)C(O)(c2cccnc2)C1 (stereo unspecified)	Bead autofluor 21683, BoNT-A LC inh2 inconclusive
CCCCn1nc(NC(=O)c2cccs2)c2cc3cc(OC)ccc3nc21	none
CC1CN(S(=O)(=O)Cc2ccccc2)CC(C)O1 (stereo unspecified)	none
COc1ccc(NC(=O)COC(=O)CCCc2c[nH]c3ccccc23)cc1	none
COCCCNC(=O)c1ccc2c(=O)n(C3CCCC3)c(=S)[nH]c2c1	Bead autofluor 18736
COc1ccc(Cn2cc(CN3CC=CS3(=O)=O)nn2)cc1	none (no result: BoNT-F LC inh, Bead autofluor, Anthrax LF inh2, BoNT-A LC inh2, SARS 3CLpro inh)
CC1CCN(CC(=O)N2CC(=O)Nc3ccccc32)CC1	Bead autofluor 22135, BoNT-A LC inh2 inconclusive
c1ccc(-c2nnc(SCc3nc4ccccc4[nH]3)n2Cc2ccco2)cc1	Bead autofluor 22637, BoNT-A LC inh2 inconclusive
COc1ccc(CNC(=O)OC2CC3CC2[C@H]2CCCCN2C3)cc1 (stereo partly specified)	none (no result: BoNT-F LC inh, Bead autofluor, Anthrax LF inh2, BoNT-A LC inh2, SARS 3CLpro inh)
Cc1nnsc1C(=O)Nc1ccccc1Cl	Bead autofluor 21871
CN(CCc1ccccn1)C(=O)c1ccc(Sc2ccccc2Cl)c([N+](=O)[O-])c1	none (no result: BoNT-F LC inh, Bead autofluor, Anthrax LF inh2, BoNT-A LC inh2, SARS 3CLpro inh)
Cc1ccccc1OCCCCCn1ccnc1	Bead autofluor 24874
O=C1CN(C(=O)CN2CCN(S(=O)(=O)c3ccccc3)CC2)c2ccccc2N1	none (no result: SARS 3CLpro inh)
O=C1NC(=O)C2(Cc3ccccc3N3CCCC32)C(=O)N1c1cccc(Cl)c1 (stereo unspecified)	Bead autofluor 20287, BoNT-A LC inh2 inconclusive
Cc1ccc(S(=O)(=O)N2c3ccccc3CC2C)cc1 (stereo unspecified)	none
Cn1ncc(Cl)c1C(=O)NCc1ccc2c(c1)OCO2	none
CCOCCCNC(=O)Cn1nc(-c2ccccc2)ccc1=O	none
O=C(Nc1ccccc1Oc1ccccc1)NC1CCCCN(Cc2cccc(Cl)c2)C1=O (stereo unspecified)	none (no result: BoNT-F LC inh, Bead autofluor, Anthrax LF inh2, BoNT-A LC inh2, SARS 3CLpro inh)
CCn1nc(NC(=O)C(C)(C)C)c2cc3cccc(C)c3nc21	none
c1ccc(Cn2ccc3ccc(-c4ccc5ccn(Cc6cccc(Oc7ccccc7)c6)c5c4)cc32)cc1	none (no result: BoNT-F LC inh, Bead autofluor, Anthrax LF inh2, BoNT-A LC inh2, SARS 3CLpro inh)
c1ccc(-c2nnc3sc(CN4CCC5(CC4)OCCO5)cn23)cc1	Bead autofluor 20544
C=CCn1c(O)c(C(C)=NCC2CCCO2)c(=O)[nH]c1=O (stereo unspecified)	Anthrax LF inh2 inconclusive
COc1nc(-c2ccc(C)cc2)ccc1-c1noc(-c2ccco2)n1	none
Cc1ccc(NC(=O)c2cc3nc(C)cc(C)n3n2)cc1	Bead autofluor 20310
CN(C)S(=O)(=O)c1ccc(C(=O)Nc2ccccc2C(=O)O)cc1	none
O=C(NCc1cccs1)N[C@@H](Cc1ccccc1)C(=O)O	none
Cc1cc2ncn(/N=C/c3ccc([N+](=O)[O-])s3)c2cc1C	BoNT-A LC inh2 44
O=C(CCc1ccccc1-c1ccccc1CCNC(=O)c1cccc(F)c1)NCc1ccccc1	none (no result: BoNT-F LC inh, Bead autofluor, Anthrax LF inh2, BoNT-A LC inh2, SARS 3CLpro inh)
